{"source": "PubChem BioAssay (NCATS)", "note": "Unmarked numbers belong to inactive results. Results filed as inconclusive are left out. The source made the active and inactive calls. Calls follow the shape of the dose curve; as a rule, active = well fitted curve in the direction sought with a large enough effect; inconclusive = small, poorly fitted or top-dose-only effect, or another doubt; inactive = no such curve, though single readings can be large; an effect the other way counts as inactive or inconclusive.", "data": [{"experiment": "Cell Viability - LYMP2-001 (AID 921); also: nearly all actives have a fitted effect of over 70% in size; also: potency is read from the fitted curve at half-maximal effect;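 as to activity change, negative = cytotoxic: 0% = DMSO only and full inhibition = tetraoctylammonium bromide control wells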", "details": "LYMP2-001 lymphoblastoid cell viability; series mostly up to 92.2 µM; activity change, negative = cytotoxic: at the top concentration", "summary_of_the_method": "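qHTS, 1536-well; lymphoblastoid cells, 24 hr compound, 37 C; ATP by CellTiter-Glo, 30 min RT; luminescence; Hill-fit AC50.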", "units": {"activity change, negative = cytotoxic": "%"}, "values": [{"molecule": "O=C(O)COc1ccc(Cl)cc1Cl", "Potency": "inactive"}, {"molecule": "ClC1=C(Cl)C2(Cl)C3C4C=CC(C4)C3C1(Cl)C2(Cl)Cl", "note": "(centres undefined)", "Potency": "39.8 µM (active)"}, {"molecule": "c1ccc(N=Nc2ccccc2)cc1", "activity change, negative = cytotoxic": -42.6}, {"molecule": "C=CCc1ccc(OC)cc1", "activity change, negative = cytotoxic": 10.9}, {"molecule": "ClC(Cl)=C(c1ccc(Cl)cc1)c1ccc(Cl)cc1", "Potency": "inactive"}, {"molecule": "C/C=C/c1ccc2c(c1)OCO2", "activity change, negative = cytotoxic": -5.73}, {"molecule": "C=CCc1ccc2c(c1)OCO2", "activity change, negative = cytotoxic": -16.7}, {"molecule": "COP(=S)(OC)Oc1ccc([N+](=O)[O-])cc1", "activity change, negative = cytotoxic": -17.2}]}, {"experiment": "Confirmation and Secondary Assay for Modulators of Hemoglobin Beta Chain Splicing at IVS2 705 locus (AID 930); also: % of control where 0% means no effect", "details": "HeLa EGFP-705 splicing reporter, GFP fluorescence, 48 h; series mostly up to 46.1 µM; activation: at the top concentration", "summary_of_the_method": "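HeLa cells stably carrying EGFP interrupted by mutant beta-globin IVS2-705 intron (CMV-driven) were seeded at 500 cells/well, treated next day with compound for 2 days at 37C; corrected splicing restores EGFP, read as total peak GFP intensity per well.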", "values": [{"molecule": "O=C(O)COc1ccc(Cl)cc1Cl", "activation": "1.53% [at 38.3 µM]"}, {"molecule": "O=C(O)CNCP(=O)(O)O", "activation": "1.08% [at 38.3 µM]"}, {"molecule": "CC(=O)OC1CC2C(C)(C)C(=O)C=C[C@]2(C)C2CC[C@]3(C)C(=CC(=O)OC3c3ccoc3)[C@]12C", "note": "(some centres undefined)", "activation": "0.12%"}, {"molecule": "COc1cc2c(cc1O)CC1c3c(cc(O)c(OC)c3-2)CCN1C", "note": "(centres undefined)", "activation": "-0.165% [at 38.3 µM]"}, {"molecule": "ClC1=C(Cl)C2(Cl)C3C4C=CC(C4)C3C1(Cl)C2(Cl)Cl", "note": "(centres undefined)", "activation": "-0.0783% [at 38.3 µM]"}, {"molecule": "c1ccc(N=Nc2ccccc2)cc1", "activation": "-0.984%"}, {"molecule": "CNC(=O)O/N=C/C(C)(C)SC", "activation": "1.49% [at 38.3 µM]"}, {"molecule": "O=C1c2ccccc2-c2cccc3cccc1c23", "activation": "-0.244%"}, {"molecule": "CCNc1nc(Cl)nc(NC(C)C)n1", "activation": "-0.883% [at 38.3 µM]"}, {"molecule": "COc1cc2c(cc1-c1cc3cc4ccoc4cc3oc1=O)OCO2", "activation": "3.91%"}, {"molecule": "ClC1=C(Cl)C2(Cl)C3C4CC(C5OC45)C3C1(Cl)C2(Cl)Cl", "note": "(centres undefined)", "activation": "0.917% [at 38.3 µM]"}, {"molecule": "ClC(Cl)=C(c1ccc(Cl)cc1)c1ccc(Cl)cc1", "activation": "1.49% [at 38.3 µM]"}, {"molecule": "CCc1cccc(CC)c1N(COC)C(=O)CCl", "activation": "1.49% [at 38.3 µM]"}, {"molecule": "C/C=C/c1ccc2c(c1)OCO2", "activation": "1.86% [at 38.3 µM]"}, {"molecule": "C=CCc1ccc2c(c1)OCO2", "activation": "0.531%"}, {"molecule": "COP(=S)(OC)Oc1ccc([N+](=O)[O-])cc1", "activation": "-0.941% [at 38.3 µM]"}]}]}
